Screens (PubChem BioAssay)
aSyn UTR act – Activators working through SNCA 5'UTR binding (MLPCN). activity score, % (tested at 7.5 µM), hits read low. alpha-synuclein 5'UTR reporter, activators screen. 300,000 compounds, 7.1% hits; in the data active means activity score below about -60%
A number is an active result; – = inactive. Only a sample is shown.

SMILES | aSyn UTR act
O=C(NC(=O)c1ccccc1)Nc1ccccn1 | –
Cc1cccc(C)c1NC(=O)COC(=O)c1cccc2c1C(=O)c1ccccc1C2=O | –
COc1ccccc1C(=O)NC(=S)Nc1ccc(N2CCCC2)cc1 | -83.5
COc1ccc(-c2csc(NC(=O)C3=COCCO3)n2)c(OC)c1 | -86.3
N#CCSc1ccc2nc(-c3ccccc3)cn2n1 | -104
COc1ccc(-c2nnc(SCC(=O)Nc3cc(F)ccc3C)o2)cc1 | -161
Cc1cc(C)c(NN=c2c(=O)c3ccccc3c2=O)c(C)c1 | -125
N/C(=N\c1nc2ccccc2o1)NC(=O)c1ccccc1Br | -184.3
Cc1ccc(-n2nnnc2CNC(=O)c2ccc([N+](=O)[O-])o2)cc1C | -98
Cc1ccc(-c2noc(CSc3ccccc3)n2)cc1 | -84.3
CCCCSc1ccc2nc(-c3ccc(C#N)cc3)cn2c1 | -127.8
CCCc1ccc(C(=O)NNc2ccccc2F)cc1 | -110.2
C/C(=N\Nc1nc(C(C)(C)C)cs1)c1ccccc1 | -160
Oc1ccc(/C=N\Nc2nncc(-c3ccccc3)n2)cc1 | -174
O=C(CN1CCOCC1)Nc1nc2ccc([N+](=O)[O-])cc2s1 | -62
Fc1ccccc1CSc1nc2ncc(Br)cc2[nH]1 | -127
CCC(=NCCc1c(C)[nH]c2ccc(OC(F)(F)F)cc12)C1=C(O)CC(c2ccccc2)CC1=O (stereo unspecified) | –
Cc1ccc(NC(=O)N2C(=O)C3(OCCO3)c3ccccc32)cc1 | -165
Cc1ccc(S(=O)(=O)Oc2ccc(C)cc2/C=N/N=C2\NC(=O)C(C)S2)cc1 (stereo unspecified) | -66
COc1ccc(/C(=N/Nc2ncnc3ccccc23)C(=O)O)cc1 | -79
O=C(/C=C/c1ccc(F)cc1)N1CCCc2ccccc21 | -65
COc1ccccc1CNc1ccc(Br)cn1 | -113
Clc1ccc(C2=Nc3cc(Cl)ccc3OC2)cc1 | -206
CC(=O)Nc1cccc(OCC(=O)Nc2ccc(F)cc2)c1 | -78
CNc1cccc2c1C(=O)c1ccccc1C2=O | -119
SMILES | aSyn UTR act
C/C(N)=C(/C#N)C(=O)CSc1nc2cc(Cl)ccc2s1 | -116
COc1ccc2nc(NC(=O)CSc3nc(SC)ns3)sc2c1 | -110
CCCNC(=O)c1oc2ccc3c(c2c1C)C(=O)CC(C)(C)O3 | -89
COc1ccccc1OCC(=O)Nc1ccc2c(c1)OCCO2 | -89
CNS(=O)(=O)c1ccc(NC(=S)Nc2ccc3c(c2)OCO3)cc1 | -129
Nc1ccccc1N=Nc1ccccc1N | -222
CCOC(=O)Cc1csc(N/N=C\c2cccc(Br)c2)n1 | -66
Cc1ccccc1CN1CCN(c2nc3ccccc3s2)CC1 | -146.4
CCc1ccc(NCc2nc3ccccc3c(=O)[nH]2)cc1 | -138
CN(C)CCCN(C(=O)c1ccc2c(c1)CCCC2)c1nc2ccc(Cl)cc2s1 | -69.8
COc1ccc(-c2nc3cccc(C)n3c2NCC2CCCO2)cc1O (stereo unspecified) | -99
CC(=O)N1N=C(c2ccc(C)o2)CC1c1ccc(Br)cc1 (stereo unspecified) | -199
CCn1c(C)csc1=NC(=O)c1ccccc1O | -249.5
Clc1ccc(OCc2nc(-c3ccncc3)no2)cc1 | -126
COc1ccc(OCc2cc(C(=O)N3C[C@H]4CC[C@H]3C4)no2)c(Cl)c1 | -82
COC(=O)c1ccc(COc2cc(C)ccc2C)o1 | -149
Brc1ccc(-c2csc(N3CCC(c4ccccc4)C3)n2)cc1 (stereo unspecified) | -86
O=C(Cn1nnc(-c2ccc(NC(=O)c3ccccc3F)cc2)n1)NCc1ccc(F)cc1 | -66
N#CCOc1ccccc1/C=C/c1nc2ccccc2c(=O)[nH]1 | -115.2
CCc1ccc(-c2ccc(C(=O)C(F)(F)F)[nH]2)cc1 | -80.3
Cc1nc(S(=O)(=O)N(C)Cc2ccccc2)c(C#N)c(C)c1Cl | -117.8
COc1ccc(/C=N/NC(=O)CCn2cnc(-c3ccccc3)c2-c2ccccc2)cc1 | –
O=C(NCCC1=CCCCC1)NC12CC3CC(CC(C3)C1)C2 | -118
Cc1[nH]n(-c2ccc([N+](=O)[O-])cc2)c(=O)c1C=NCC1CCCO1 (stereo unspecified) | -88
Clc1ccccc1Cn1nnc(-c2ccccc2)n1 | -153
SMILES | aSyn UTR act
O=C(Nc1ccc2c(c1)oc1ccccc12)N1CCOCC1 | -139.6
Cc1ccc(NC(=O)c2ccc3snnc3c2)cc1 | -226
O=C(Nc1ccc(Cl)cc1)Nc1ccccn1 | -167
CCC(=O)Nc1cccc(-c2cn3ccccc3n2)c1 | -89
Cn1nc(-c2ccc(Cl)cc2)c2cc(C(=O)N3CCN(c4ccccc4)CC3)sc21 | -65
CCCCN1C(=O)/C(=C/C=C2\SCCN2C)SC1=S | -121
COc1ccc(C2C(C(=O)Nc3cccc(C)n3)CCC(=O)N2c2ccc(OC)cc2)cc1 (stereo unspecified) | –
CN(C)c1nc(F)c(F)c(S(=O)(=O)c2ccccc2)c1F | -94
Cn1c(O)c(C2=c3ccccc3=NC2=O)sc1=Nc1ccc(Cl)cc1 | -93
CSc1ccccc1NC(=O)c1noc2c1CCC2 | -103
O=C(Nc1ccccn1)c1onc2c1CCCC2 | –
O=C1c2cccc3cccc(c23)C(=O)N1CCc1ccccc1 | -246
O=C(/C=C/c1ccc(-c2ccccc2[N+](=O)[O-])o1)c1ccccc1 | -120
CCOc1ccc2nc(NC(=O)CSc3nc(SC)ns3)sc2c1 | -167.1
CCN1CCN(c2ccc(NC(=O)c3ccco3)cc2Cl)CC1 | -112
COc1ccc(NCC(=O)Nc2ccccc2C#N)cc1Cl | -68
COc1ccc(OCC(=O)C2CC2)c(C#N)c1 | -78
Cc1ccc2nc(/C(C#N)=C/c3cn[nH]c3-c3ccc(F)cc3)[nH]c2c1 | -174.6
S=C(NCc1ccco1)Nc1cc(-c2ccccc2)[nH]n1 | -68
CC(C)(C)C(=O)N1CCN(c2nc3ccccc3s2)CC1 | -119
O=C1C=C(N2CCOCC2)c2ccccc2C1=O | –
O=C(c1ccccc1)c1cccc(NC(=O)c2ccc(Br)o2)c1 | -90
O=C(Nc1ccccc1Cl)c1ccc([N+](=O)[O-])o1 | -139.1
Cn1c(=NC(=O)c2ccccc2[N+](=O)[O-])sc2cccc(F)c21 | -110
O=C(Nc1ccccc1O)c1ccc(C(=O)c2ccccc2)o1 | -96
SMILES | aSyn UTR act
Cn1cc(Br)c(C(=O)Nc2sc3c(c2C(N)=O)CCCC3)n1 | -114.5
Cc1ccc(C2(c3ccc(C)cc3)CC2C(=O)Nc2ccc([N+](=O)[O-])cc2O)cc1 (stereo unspecified) | –
Cc1cc(SCC(=O)c2cccs2)nc2ccccc12 | -80.6
CC1CCC(NC(=O)CCC(=O)N2CC(C)Oc3ccccc32)CC1 (stereo unspecified) | -144
COc1ccc(Oc2ccc(C(F)(F)F)cc2N)cc1 | -68
Cc1ccc2oc(/N=C(\N)NC(=O)C(C)(C)C)nc2c1 | –
C/C(NC(=O)c1cccc(F)c1)=C1/C(=O)C[C@@H]2[C@H]1C2(C)C | -183
CSc1ccc(/C=C/C(=O)c2c(O)cc(C)oc2=O)cc1 | -117
Cc1ccc(-c2csc(-c3c[nH]c4ccccc34)n2)c(C)c1 | -92
